# KinaseGlo FLuc = blocks Kinase-Glo luciferase, a counter-screen artifact; Q27757; Kinase-Glo luciferase, ATP luminescence, 8 min; Potency, µM (titrated, usually from 38.3 µM), inactives show top-dose activity change, negative = inhibition, actives largely listed as inhibitors; 200,000 compounds, 0.28% hits; further: on the % scale 0 is the no-effect control and ±100 the full control effect; nearly all actives have a fitted effect of over 60% in size
#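 Inhibition of Kinase-Glo luciferase light generation was assessed at 10 uM ATP in pH 7.2 imidazole buffer, with luminescence measured after eight minutes at ambient temperature.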
# ELG1 genotoxic = genotoxicity induction in ELG1-luciferase HEK293T cells; HEK293T ELG1-luciferase reporter, luminescence, 16 h; Potency, µM (doses to about 46 µM), for inactives: at the highest dose activity change, positive = activation, actives largely listed as activators; 330,000 compounds, 1.3% hits; AID 504466; further: % of control where 0% means no effect; nearly all actives have a fitted effect of over 60% in size
#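 16 hr compound incubation (37 °C, 5% CO2) of HEK293T cells carrying luciferase-tagged ELG1; luciferase then measured by ONE-Glo luminescence after 30 min at RT.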
# NPC1 prom act = NPC1 promoter activation; Huh7 NPC1 promoter luciferase reporter, 24 h; Potency, µM (highest dose often 9.22 µM), without a hit: at the top dose activation, hits mostly activators; 320,000 compounds, 2.4% hits; further: % of control where 0% means no effect; nearly all actives have a fitted effect of over 60% in size
#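 Readout is luciferase luminescence, reflecting NPC1 promoter activation in stably transfected Huh7 cells after 24 h compound exposure at 37 °C in reduced-serum medium with 10% FBS.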
# SMN2 splice up = SMN2 splice variant enhancement. Potency, µM (doses to about 46.1 µM), for the others: at the highest dose activity change, positive = activation, usual class: activators. HEK293 SMN2-luciferase splicing reporter, luminescence, 30-36 h. 210,000 compounds, 2.8% hits; further: % of control where 0% means no effect; nearly all actives have a fitted effect of over 55% in size
#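 HEK293 cells carry an SMN2 minigene-luciferase reporter in which exon 7 inclusion puts luciferase in frame. Cells were seeded at 2000 cells/well, attached for 10-12 hours, then exposed to compounds for 30-36 hours at 37C before ONE-Glo luminescence.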
# FLuc counter = counter-screen for miR-21 project: firefly luciferase inhibitors or activators; purified FLuc, Km substrates, luminescence inhibition; Potency, µM (series often up to 57.5 µM), inactives show at the top dose activity change, negative = inhibition, actives largely listed as inhibitors; 360,000 compounds, 6.9% hits; AID 588342;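 further: plate controls were vehicle for no effect and reference inhibitor for full effect; nearly all actives have a fitted effect of over 55% in size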
# Target sequence (P08659 whole entry, looked up): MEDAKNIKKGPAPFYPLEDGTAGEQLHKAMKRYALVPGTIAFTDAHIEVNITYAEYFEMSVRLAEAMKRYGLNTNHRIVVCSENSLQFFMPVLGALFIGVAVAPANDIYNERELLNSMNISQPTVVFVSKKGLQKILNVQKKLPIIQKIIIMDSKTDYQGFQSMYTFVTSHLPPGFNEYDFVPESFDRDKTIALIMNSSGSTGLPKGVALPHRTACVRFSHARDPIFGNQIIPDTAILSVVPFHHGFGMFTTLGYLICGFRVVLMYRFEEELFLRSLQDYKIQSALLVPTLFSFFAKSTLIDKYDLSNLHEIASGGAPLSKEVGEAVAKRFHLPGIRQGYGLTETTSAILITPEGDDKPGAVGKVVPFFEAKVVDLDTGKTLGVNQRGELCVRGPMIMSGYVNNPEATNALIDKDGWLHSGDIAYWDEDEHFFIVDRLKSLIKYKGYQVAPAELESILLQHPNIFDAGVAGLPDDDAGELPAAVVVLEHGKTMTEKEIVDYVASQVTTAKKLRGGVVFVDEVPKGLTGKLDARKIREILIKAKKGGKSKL
#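 Purified P. pyralis luciferase, 10 nM final, with Km-level 10 uM D-luciferin and 10 uM ATP in 50 mM Tris acetate pH 7.5, 10 mM Mg acetate, 0.01% Tween-20, 0.05% BSA; 6-point qHTS titration about 60 µM downward; luminescence read.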
# Rab9 prom act = Rab9 promoter activation. 320,000 compounds, 2.8% hits. Potency, µM (titrated, usually from 9.22 µM), inactives show at the top dose activation, negative = inhibition, usual class: activators. Huh7 Rab9 promoter-luciferase reporter, luminescence, 24 h; further: % of control where 0% means no effect; nearly all actives have a fitted effect of over 60% in size
#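 Quantitative HTS format; Huh7 Rab9-luciferase reporter cells (1500/well) receive compound 2 h post-plating, incubate 24 h at 37 °C, then get luciferase reagent for 10 min before luminescence reading.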
# * marks the source's active call; other numbers are inactive results; ? = inconclusive; nt = not tested or not shown; [ ] = another dose, or the depositor's remark. Only some compounds are listed: those with a hit (about 7.5% of all), similar ones and a draw of the others. The call rests on the fitted dose curve; in most records, active means well fitted curve in the direction sought with a large enough effect; inconclusive means small, poorly fitted or top-dose-only effect, or another doubt; inactive means no such curve, though single readings can be large; an effect the other way counts as inactive or inconclusive. Potency means the concentration at half of the fitted maximal effect.
SMILES,KinaseGlo FLuc,ELG1 genotoxic,NPC1 prom act,SMN2 splice up,FLuc counter,Rab9 prom act
N#C/C(=C\c1ccc(N2CCOCC2)o1)c1nc2ccccc2[nH]1,-25.6%,?,0.708µM*,0.562µM*,0.426µM*,0.501µM*
CCCCCCn1cnc2c(oc3nc4c(cc32)CCCC4)c1=O,0.1%,13.9%,?,11.2µM*,?,3.16µM*
O=C(N/N=C/c1cccnc1)c1ccccc1Br,nt,1.9%,3.3%,nt,-10.4%,-1.8%
COC(=O)Cc1c(C)c2ccc(OC(C)C)cc2oc1=O,nt,18.0%,?,nt,15.1µM*,3.16µM*
Cc1csc(NC(=O)c2cncc(Br)c2)n1,-2.1%,?,2.82µM*,12.6µM*,9.53µM*,1.12µM*
COc1cccc2oc(-c3ccc(O)cc3)cc(=O)c12,-18.9%,nt,nt,nt,nt,nt
CCN(CC)c1ccc(/C=C/c2nc3ccccc3s2)cc1,-11.6%,0.461µM*,?,-89.7%,0.601µM*,3.7%
C[C@@](O)(/C=C/[C@H]1CC=CC(=O)O1)[C@@H](C[C@@H](O)\C=C/C=C\C=C\CO)OP(=O)(O)O,2.1%[39.9 µM],nt,nt,nt,nt,nt
COc1ccc(/C=C/c2nnc(NC(=O)CSc3ccc(C)cc3)s2)cc1,nt,6.6%,?,nt,?,29.8%
Cc1[nH]c2ccccc2c1/C=N/NC(=O)c1cc(-c2cccs2)[nH]n1,2.4%,-5.0%,-3.7%,9.3%,15.1µM*,-1.0%
O=C(N/N=C\c1cccnc1)c1ccccc1O,nt,?,27.7%,nt,7.57µM*,?
CCCCCOc1ccc(CN2CCOCC2)cc1Cl,-2.7%,14.1µM*,3.16µM*,?,6.75µM*,3.55µM*
CCOCCCNC(=O)c1cc2c(s1)-c1ccccc1SC2,nt,2.2%,1.2%,nt,16.9µM*,4.9%
COc1ccc(-c2ccc(C(=O)O)o2)c([N+](=O)[O-])c1,2.6%,-3.1%,-4.2%,13.1%,-19.6%,-1.6%
COc1cc(NC(=O)c2cccs2)c(C(=O)OCC(=O)c2cc(C)n(-c3ccccc3)c2C)cc1OC,-4.1%,-6.6%,-17.0%,12.8%,5.36µM*,-20.4%
Cc1ccc(/C=N/NC(=O)c2nn(C)cc2Cl)cc1,?,?,3.55µM*,11.2µM*,1.51µM*,3.55µM*
Fc1ccc(SCCc2ccccn2)cc1,nt,?,21.7%,nt,16.9µM*,?
C[C@@]12C[C@H](O)C3[C@H](CCC4=CC(=O)CC[C@]43C)[C@H]1CC[C@@H]2c1csc(N)n1 (stereo partly drawn),1.0%[7.66 µM],nt,nt,-3.2%[9.22 µM],nt,nt
Cc1cc(SCC(=O)Nc2nsc(-c3ccc(C(C)(C)C)cc3)n2)nc2ccccc12,nt,nt,nt,14.1µM*,nt,nt
COc1nc(N)nc(N2CCOCC2)n1,1.4%,3.0%,-2.2%,-27.4%,4.2%,-5.1%
C/C(=N\N=C(/N)c1nonc1N)c1ccc2c(c1)OCO2,nt,?,0.631µM*,nt,2.69µM*,0.891µM*
O=C(OCCCOC(=O)c1ccccc1O)c1ccccc1O,nt,-4.5%,1.4%,nt,3.8%,8.0%
c1cc2c(cc1C1=NNC(=NC3CC3)SC1)OCCO2,2.24µM*,?,0.0003µM*,-80.0%,0.239µM*,0.0013µM*
CCOc1ccc(NC(=O)CN(C)C(=O)c2c(-c3c(F)cccc3Cl)noc2C)cc1OCC,nt,-4.2%,1.7%,nt,-6.7%,5.0%
O=C(CCN1CCCCC1)Nc1ccc2c(c1)C(=O)c1ccc(NC(=O)CCN3CCCCC3)cc1C2=O,2.1%[39.9 µM],nt,nt,nt,nt,nt
CC1CCCC(NC(=O)COC(=O)c2ccc(Cl)nc2)C1C (stereo not drawn),nt,3.0%,-4.9%,nt,3.0%,-3.0%
CC(C)C(=O)Nc1nc2cc3c(cc2s1)OCCO3,nt,?,0.891µM*,nt,2.39µM*,0.501µM*
O=C(Cn1c(=O)n(Cc2ccc(F)cc2)c(=O)c2sc3ccccc3c21)NCc1ccccc1Cl,nt,nt,nt,4.1%,-0.5%,nt
